Bioassay records from PubChem BioAssay.
miR-122 inh = miR-122 sensor activation. activation, % at 12.5 µM. 340,000 tested, 0.14% active. Huh7 psiCHECK-miR122 Renilla luciferase sensor, 48 h;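 active means mean activation of 30% or more, with every replicate also reaching 30%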;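 further: 0% = median of neutral control wells and 100% = median of positive control wells; higher luciferase signal means stronger suppression of miR-122 activity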
The depositor's hits bear a star. This excerpt belongs to a sample that is enriched for hits.

SMILES | miR-122 inh
COc1ccccc1-c1ccc2c(c1)O[C@@H](CN(C)C(=O)c1ccncc1)[C@H](C)CN([C@H](C)CO)S2(=O)=O | -1.2
O=C1CC(Sc2nnnn2-c2ccccc2)C(=O)N1c1cccc(Cl)c1 (stereo not drawn) | 51.9*
C[C@@H]1CN([C@@H](C)CO)S(=O)(=O)c2ccc(C#CC3CC3)cc2O[C@H]1CN(C)C(=O)C1CC1 | -26.5
CC(=O)N(C)C[C@@H]1[C@@H](c2ccc(-c3cccnc3)cc2)[C@H](CO)N1C(=O)C1CC1 | -258.3
CC(C)N1C(=O)CC(Nc2ccc(N3CCOCC3)cc2)C1=O (stereo not drawn) | -182.9
CCCC#Cc1cnc2c(c1)C(=O)N([C@H](C)CO)C[C@H](C)[C@H](CN(C)C(=O)C1CC1)O2 | -11.6
Cc1cccc(C)c1NC(=O)CSCC(=O)c1ccc(O)c(O)c1 | 35.5*
C[C@H](CO)N1C[C@H](C)[C@H](CN(C)C(=O)C2CC2)Oc2cc(C#Cc3cccnc3)ccc2S1(=O)=O | -2.4
COCC(=O)Nc1ccc2c(c1)C(=O)N(C)C[C@H](OC)[C@H](C)CN(C(=O)COC)[C@@H](C)CO2 | -2.5
C=CCNC(=O)c1ccccc1NC(=O)c1ccc(Cl)c(S(=O)(=O)Nc2cc(C)ccc2C)c1 | -102.3
C[C@H]1CN([C@@H](C)CO)C(=O)c2cc(Br)cnc2O[C@H]1CN(C)Cc1ccccn1 | 2.8
C[C@@H]1CN([C@H](C)CO)S(=O)(=O)c2ccc(C#CCC3CCCC3)cc2O[C@@H]1CN(C)C(=O)c1ccccn1 | -13.6
COc1cccc(S(=O)(=O)N(C)C[C@@H]2Oc3ncc(C#Cc4ccccc4)cc3C(=O)N([C@H](C)CO)C[C@@H]2C)c1 | 2.6
CCC(=O)N(C)C[C@H]1Oc2cc(C#Cc3cccnc3)ccc2S(=O)(=O)N([C@H](C)CO)C[C@@H]1C | -10.2
CN1C(=O)c2cc(NC(=O)Cc3cccs3)ccc2OC[C@@H]2O[C@H](CC(=O)NCc3ccc(-c4ccccc4)cc3)CC[C@@H]21 | -188.3
CC(C)C#Cc1cnc2c(c1)C(=O)N([C@@H](C)CO)C[C@@H](C)[C@H](CN(C)C(=O)c1ccccc1)O2 | 6.7
CC(C)N(C[C@@H]1N[C@@H](CO)[C@@H]1c1ccccc1)S(=O)(=O)c1ccccc1 | 66.7*
CO[C@@H]1CN(C)C(=O)c2cc(NC(C)=O)ccc2OC[C@@H](C)N(C(=O)CN(C)C)C[C@@H]1C | 0.1
CCC(=O)Nc1ccc2c(c1)C(=O)N(C)C[C@H](OC)[C@@H](C)CN(Cc1ccccc1OC)[C@@H](C)CO2 | -4.4
C[C@H]1CN([C@@H](C)CO)S(=O)(=O)c2ccc(Br)cc2O[C@@H]1CN(C)C(=O)Nc1ccc2c(c1)OCO2 | -1.3
CN1C(=O)c2cc(NC(=O)Cc3ccccc3)ccc2OC[C@@H]2O[C@@H](CC(=O)NCc3ccc(Cl)cc3)CC[C@@H]21 | -233.3
COc1ccc(NC(=O)Nc2cccc3c2O[C@H](CN(C)Cc2ccc4c(c2)OCO4)[C@@H](C)CN([C@@H](C)CO)C3=O)cc1 | -95.7
CO[C@@H]1CN(C)C(=O)c2cc(NC(=O)c3ccc(F)cc3)ccc2OC[C@H](C)N(C)C[C@@H]1C | -3.1
COCC(=O)Nc1ccc2c(c1)OC[C@@H](C)N(C(C)=O)C[C@H](C)[C@H](OC)CN(C)C2=O | -4.5
O=C(c1cccnc1)N1C[C@H]2[C@@H](c3ccccc31)[C@H](CO)N2C(=O)Nc1ccccc1Cl | 40.0*
SMILES | miR-122 inh
Cc1cc(C(=O)Nc2cccc3c2O[C@@H](CN(C)CC2CCCCC2)[C@@H](C)CN([C@H](C)CO)C3=O)n(C)n1 | -96.5
N=c1c2c(-c3ccccc3)c(-c3ccccc3)n(Cc3ccccc3)c2ncn1CCO | 39.6*
CCC(=O)N1C[C@H](C)[C@H](OC)CN(C)C(=O)c2ccc(NC(=O)C3CCCCC3)cc2OC[C@@H]1C | 0.9
CCC(=O)N(C)C[C@@H]1Oc2ncc(C#C[C@H](C)O)cc2C(=O)N([C@@H](C)CO)C[C@H]1C | -0.7
Cc1ccccc1NC1=C/C(=N\S(=O)(=O)c2cccs2)c2ccccc2C1=O | 59.7*
C[C@H]1CN([C@@H](C)CO)C(=O)c2cc(C#CC3(O)CCCC3)cnc2O[C@H]1CN(C)Cc1cncnc1 | -4.2
C[C@H]1CN([C@@H](C)CO)C(=O)c2cc(NC(=O)NC3CCCCC3)ccc2O[C@@H]1CN(C)C(=O)Nc1ccccc1 | -93.4
COc1cccc(-c2cnc3c(c2)C(=O)N([C@@H](C)CO)C[C@@H](C)[C@@H](CN(C)CC2CCOCC2)O3)c1 | 1.9
CCOC(=O)CCS(=O)(=O)c1nc(-c2ccccc2)cc(C(F)(F)F)n1 | 51.4*
C[C@H](CO)N1C[C@H](C)[C@H](CN(C)C(=O)c2cccnc2)Oc2ncc(/C=C/c3ccccc3)cc2C1=O | -5.8
C[C@H](CO)N1C[C@H](C)[C@@H](CN(C)Cc2ccccc2C(=O)O)Oc2cc(-c3ccccc3)ccc2S1(=O)=O | -27.7
COc1ccc(/C=N/NC(=O)COc2ccccc2-c2ccccc2)cc1 | -128.7
CN1C(=O)c2cc(NC(=O)Cc3ccccc3)ccc2OC[C@@H]2O[C@@H](CC(=O)NCC3CC3)CC[C@@H]21 | -183.3
COc1cccc(-c2cnc3c(c2)C(=O)N([C@@H](C)CO)C[C@H](C)[C@H](CN(C)Cc2cccnc2)O3)c1 | -5.1
CCC(=O)N1[C@H](CN(C)C(C)=O)[C@H](c2ccc(-c3cccnc3)cc2)[C@@H]1CO | 42.6*
